UGM FP inh = blocks M. tuberculosis UGM enzyme | P9WIQ1 | purified UGM, fluorescence polarization probe displacement | inhibition, % at 10 µM | 320,000 compounds, 0.06% hits | AID 504406; in the data active = inhibition above about 10%, passing the limit was not always enough; inconclusive = no clear call, values can overlap the other calls
Target sequence (P9WIQ1 whole entry, looked up): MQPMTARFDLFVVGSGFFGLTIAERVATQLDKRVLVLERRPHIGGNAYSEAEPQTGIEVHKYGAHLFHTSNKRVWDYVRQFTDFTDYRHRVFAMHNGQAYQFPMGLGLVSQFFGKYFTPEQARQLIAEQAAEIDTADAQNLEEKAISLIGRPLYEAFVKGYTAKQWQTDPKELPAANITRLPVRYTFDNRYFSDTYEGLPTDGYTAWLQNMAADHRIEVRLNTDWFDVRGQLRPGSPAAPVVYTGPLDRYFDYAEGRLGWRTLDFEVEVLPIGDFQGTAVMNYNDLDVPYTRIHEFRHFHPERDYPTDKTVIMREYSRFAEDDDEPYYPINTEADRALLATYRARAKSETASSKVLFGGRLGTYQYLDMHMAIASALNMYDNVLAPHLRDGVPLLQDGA
Mtb FBA inh = Mtb fructose-bisphosphate aldolase inhibition; inhibition, % at 1 µM; purified M. tuberculosis FBA, fluorescence read-out; 360,000 compounds, 2.3% hits; in the data active = inhibition above about 27%;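 note: 0% = vehicle and 100% = reference inhibitor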
GDH-TPI counter = inhibits GDH-TPI coupling enzymes, artifact for Mtb FBA screen; 360,000 compounds, 1.2% hits; GDH-TPI coupled enzyme counterscreen, NADH absorbance; inhibition, % at 4.8 µM; AID 588335; in the data active = inhibition above about 30%;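 note: 0% = DMSO wells and 100% = wells lacking the enzyme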
Rv3671c inh = inhibits the M. tuberculosis serine protease Rv3671c | P9WHR9 | inhibition, % at 5.96 µM | 320,000 compounds, 0.048% hits | AID 2606; in the data active = inhibition above about 38%;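 note: extracellular domain of Rv3671c used as enzyme; 0% = enzyme with DMSO and 100% = no enzyme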
Mtb betalactam = beta-lactam sensitization of Mtb H37Rv; M. tuberculosis H37Rv growth with meropenem, percent inhibition; inhibition, % at 25 µM; 330,000 compounds, 0.27% hits; AID 434955; call rule not given here;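 note: growth measured after seven days incubation then overnight dye step; 0% = bacteria only wells and 100% = bacteria with antibiotic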
RecA intein inh = Mtb RecA intein splicing inhibition; cell-free RecA intein splicing, fluorescence; 290,000 compounds, 0.75% hits; inhibition, % (test concentration not listed); P9WHJ3; in the data active = inhibition above about 30%; inconclusive = no clear call, values can overlap the other calls;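 note: 0% = vehicle wells and 100% = reference inhibitor control wells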
* marks the source's active call; other numbers are inactive results; i = inactive; ? = inconclusive; nt = no result shown; + = active, no number. Rows were chosen to be rich in hits. Some 4% of all compounds tested hit in one or more screens of this group.

SMILES | UGM FP inh | Mtb FBA inh | GDH-TPI counter | Rv3671c inh | Mtb betalactam | RecA intein inh
CC(C)n1c(=NC(=O)c2ccco2)c(C#N)cc2c(=O)n3ccccc3cc21 | -1 | + | 5 | -4 | -23 | -233
O=C(NCCCCc1ccccc1)Nc1ccc(F)cc1F | -1 | 5 | 7 | 3 | -2 | -1
O=C(C1CCN(S(=O)(=O)c2ccccc2F)CC1)N1CCN(Cc2ccc3c(c2)OCO3)CC1 | 1 | 0 | 8 | 2 | -5 | nt
CCc1ccc(-n2c(SCC(=O)NC3CCS(=O)(=O)C3)nc3ccccc3c2=O)cc1 (stereo unspecified) | 4 | -4 | -5 | 3 | 2 | nt
Cc1c(CC(=O)NCCCC(=O)O)c(=O)oc2cc3oc4c(c3cc12)CCCC4 | 0 | 5 | 13 | -1 | ? | -3
CCOc1ccc(/C=C/c2nc(C#N)c(NCCCN(C)C)o2)cc1 | -1 | 16 | 36* | 0 | -3 | -4
CC(=O)OCCn1c2nc(=O)[nH]c(=O)c-2nc2cc(C)c(C)cc21 | 108* | -12 | 15 | nt | 8 | i
CCn1cc(/C=C(\NC(=O)c2ccccc2Cl)C(=O)N2CCN(C)CC2)c2ccccc21 | nt | 0 | 39* | nt | nt | -3
COc1ccccc1N1C(=O)C2C(C(=O)c3ccccc3)=NN(c3ccc(Br)cc3)C2C1=O (stereo unspecified) | 11* | 0 | 12 | -9 | -1 | -88
COC(=O)N1C(=O)[C@](c2ccccc2)(C(C)C)N1C(=O)OC | 3 | 1 | 6 | -2 | -3 | -1
COc1cc(OC)cc(-c2c(C#Cc3ccsc3)c3cc(-c4ccc(OC)c(F)c4)ccc3n2C)c1 | 1 | 4 | 32* | -11 | -1 | nt
COc1cccc(C(O)c2nc(-c3cccc(F)c3)cs2)c1 (stereo unspecified) | nt | -3 | 4 | nt | nt | nt
O=C1C(=O)N(CCO)C(c2ccc(Br)cc2)/C1=C(\O)c1ccccc1 (stereo unspecified) | 1 | 2 | 33* | -3 | 0 | -4
Cc1ccc(C(=O)/C=C2/NC(=O)CS2)cc1 | 0 | -2 | 31* | -4 | 80 | -4
O=C(CSc1nnc(NC(=O)C2CCC2)s1)Nc1ccccc1Br | -1 | -1 | -1 | 1 | 2 | 3
COc1ccccc1Cc1c(-c2ccco2)nc2c(C)cc(Br)cn12 | nt | 0 | nt | nt | nt | nt
Nc1ccc(C(=O)N/N=C\C=C\c2ccc([N+](=O)[O-])cc2)cc1 | -1 | -3 | 47* | -3 | -1 | 0
O=C1NCC(Nc2ccccc2Cl)C(=O)N1 (stereo unspecified) | nt | 5 | 2 | nt | nt | nt
Cc1cc(NC(=O)CSc2nnc(C(F)(F)F)n2C)no1 | -2 | -2 | 2 | 3 | -1 | nt
Nc1cc2[nH]c(=O)c3ccccc3c2cc1Br | nt | 11 | 21 | nt | nt | nt
CCS(=O)(=O)C1=NN2C(=N)/C(=C\c3ccc(OC(=O)c4ccco4)cc3)C(=O)N=C2S1 | 0 | 1 | 22 | 1 | 80 | 33*
COc1ccc(N2C(=O)c3cccc4c(N(C)CCO)ccc(c34)C2=O)cc1 | 21* | -13 | -9 | nt | 7 | -11
CCN(CC)CCCNC(=O)/C(=C\c1cccn1C)NC(=O)c1cccs1 | 3 | 2 | 35* | -2 | -3 | 0
CC1(C(=O)NC2CCCC2)CCC(=O)N1CCCn1ccnc1 (stereo unspecified) | nt | -1 | nt | nt | nt | nt
N#Cc1c(N)c(C(=O)c2ccc(Br)cc2)n2c1CCC2 | 0 | 1 | 31* | 2 | 3 | 2
SMILES | UGM FP inh | Mtb FBA inh | GDH-TPI counter | Rv3671c inh | Mtb betalactam | RecA intein inh
S=C1CCC(c2ccc(Br)cc2)=NN1c1ccccc1 | 3 | -1 | 33* | -8 | 97 | 1
Cc1cccn2c(=O)c3cc(C(=O)NCCc4ccccc4)c(=N)n(CCCn4ccnc4)c3nc12 | 1 | 129* | -4 | 2 | 80 | -6
O=C(Cc1c(F)cccc1Cl)OCC(=O)N1CCN(c2ccccc2)CC1 | 1 | 4 | 1 | 3 | -13 | nt
COc1ccc2c(C)c(CCC(=O)NC3CC3)c(=O)oc2c1 | -2 | 173* | 25 | -9 | 3 | 4
Cc1ccc(C)c(-n2nnnc2Sc2nnnn2-c2ccccc2)c1 | -4 | 5 | -2 | 3 | 29 | 71*
COc1ccccc1C(=O)NCC(=O)NCc1cc(=O)n(C)c(=O)n1C | -1 | 0 | -11 | 2 | -2 | -1
CN(C)c1ccc(/C=N/n2c(-c3ccccc3Br)n[nH]c2=S)cc1 | 1 | 0 | 54* | 7 | -1 | -1
Cc1ccc(NC(=O)N2CCOCC2)cc1NC(=O)N1CCOCC1 | nt | 1 | -4 | nt | nt | nt
O=C1Nc2ccccc2/C1=C/c1cnc[nH]1 | -3 | -6 | 31* | -1 | -5 | 3
CCOC(=O)c1cc2c(=O)n3cccc(C)c3nc2n(Cc2ccco2)c1=NC(=O)c1ccc(C)cc1 | nt | 1 | 3 | nt | nt | nt
COc1ccccc1[C@@H]1C(c2ccccc2)=NN(c2ccc(Br)cc2)[C@H]1C(=O)N1CCOC1=O | nt | 30* | 2 | nt | nt | nt
COc1ccc(/C=C/C(=O)NC(=S)NNC(=O)c2cc(OC)c(OC)c(OC)c2)cc1 | 1 | -1 | 18 | 3 | -1 | 1
COC(=O)c1cc2c(s1)-c1ccccc1OC2 | -1 | + | 15 | 3 | 3 | -24
CCC1CCc2c(sc3ncnc(N4CCOCC4)c23)C1 (stereo unspecified) | -2 | 120* | -3 | -8 | 16 | 0
c1ccc2c(-c3nc4ncccc4o3)cccc2c1 | 5 | + | -2 | -11 | -6 | 2
COc1ccc(C(=O)c2c(-c3ccc(OC)cc3)oc3ccc(-c4cc(OC)c(OC)c(OC)c4)cc23)cc1 | 3 | 9 | 37* | 1 | -2 | -5
CCOP(=O)(OCC)c1nc(-c2ccc(OC)cc2)oc1N1CCOCC1 | -2 | 174* | 11 | 5 | 3 | -2
Nc1ccccc1-c1n[nH]c(=S)s1 | nt | 61* | 11 | nt | nt | nt
CCC(=O)N1c2ccccc2NC2=C(C(=O)CCC2)C1c1ccccc1 (stereo unspecified) | 1 | 3 | 24 | -7 | 8 | 0
Cc1cccc(NC(=O)c2cc3c(=O)n4ccccc4nc3s2)c1 | 2 | 13 | -1 | 0 | 9 | -71
CCOc1cc(/C=C(/C#N)c2ccc(F)cc2)ccc1OCc1ccc(C(=O)O)o1 | 3 | 3 | 34* | 0 | 94 | 8
O=S(=O)(Nc1cccc(-c2cn3cccnc3n2)c1)c1ccc(-c2ccccc2)cc1 | -3 | 11 | 16 | -130 | -4 | 17
COc1ccc(CCn2c(=N)c(C(=O)NC3CCCC3)cc3c(=O)n4cccc(C)c4nc32)cc1 | -5 | 3 | 15 | -1 | 94 | -13
CC[C@@]1(O)C(=O)OCc2c1cc1n(c2=O)Cc2cc3c(N)cccc3nc2-1 | 1 | 5 | 33* | 0 | -5 | -4
CCOC(=O)C1CCN(c2nc(N)c3c(N)nc(SCC(=O)O)cc3c2C#N)CC1 | nt | 25 | 8 | nt | nt | 45*
CCc1cc2c(=O)n(-c3ccccc3)c(=S)[nH]c2s1 | 4 | 2 | 32* | -2 | -12 | -1

High-throughput results: PubChem BioAssay, several laboratories
